Laboratory results from PubChem BioAssay (Tox21).
Inconclusive results are not listed. Activity calls are given as the source filed them. Calls follow the shape of the dose curve; as a rule, active = well fitted inhibition curve with a large enough effect in the repeat runs; inconclusive = weak or mixed curves, or effect the other way; inactive = no such curve, though single readings can be large or run the other way.

biological target: Androgen receptor (Homo sapiens) (UniProt P10275); assay: qHTS assay to identify small molecule antagonists of the androgen receptor (AR) signaling pathway using the MDA cell line (AID 743042; also: nearly all actives have a fitted effect of over 55% in size); settings: MDA-kb2 AR-luc, MMTV luciferase, R1881 antagonist, 16 h; series mostly up to 70.3 µM; activity change, negative = inhibition: at the top concentration
Sequence (P10275 whole entry, looked up): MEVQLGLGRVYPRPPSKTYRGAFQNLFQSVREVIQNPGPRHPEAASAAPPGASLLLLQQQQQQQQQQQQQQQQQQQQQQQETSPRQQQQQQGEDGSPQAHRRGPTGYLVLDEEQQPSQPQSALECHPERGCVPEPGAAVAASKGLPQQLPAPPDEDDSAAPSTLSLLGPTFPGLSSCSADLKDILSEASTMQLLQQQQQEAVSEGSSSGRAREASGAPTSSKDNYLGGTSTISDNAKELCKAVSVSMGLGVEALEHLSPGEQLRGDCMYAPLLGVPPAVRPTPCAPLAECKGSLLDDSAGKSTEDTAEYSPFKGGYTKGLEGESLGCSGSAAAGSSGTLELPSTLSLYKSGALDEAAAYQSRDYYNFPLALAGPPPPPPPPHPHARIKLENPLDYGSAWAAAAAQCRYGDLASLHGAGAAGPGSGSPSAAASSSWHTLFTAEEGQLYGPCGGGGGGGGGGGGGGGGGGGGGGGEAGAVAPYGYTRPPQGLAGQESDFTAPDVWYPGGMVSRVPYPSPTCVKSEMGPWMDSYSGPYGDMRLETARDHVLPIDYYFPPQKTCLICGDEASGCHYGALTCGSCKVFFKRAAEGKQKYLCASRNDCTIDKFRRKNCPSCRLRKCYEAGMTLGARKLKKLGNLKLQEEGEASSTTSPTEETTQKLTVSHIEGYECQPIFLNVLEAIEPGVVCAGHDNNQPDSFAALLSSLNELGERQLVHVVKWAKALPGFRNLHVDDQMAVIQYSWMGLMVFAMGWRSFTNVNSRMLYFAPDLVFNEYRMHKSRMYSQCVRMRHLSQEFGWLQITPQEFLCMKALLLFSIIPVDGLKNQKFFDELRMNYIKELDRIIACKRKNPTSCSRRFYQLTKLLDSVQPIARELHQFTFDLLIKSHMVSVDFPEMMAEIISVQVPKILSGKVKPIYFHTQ
Excerpt: U.S. Tox21 Program National Center for Advancing Translational Sciences [NCATS] NIH Chemical Genomics Center [NCGC] U.S. Environmental Protection Agency [EPA] National Institutes of Environmental Health Sciences [NIEHS] National Toxicology Program [NTP] U.S. Food and Drug Administration [FDA] Tox21 Assay Overview: Androgen receptor (AR), a nuclear hormone receptor, plays a critical role in AR-dependent prostate cancer and other androgen related diseases. Endocrine disrupting chemicals (EDCs) and their interactions with steroid hormone receptors like AR may cause disruption of normal endocrine function as well as interfere with metabolic homeostasis, reproduction, developmental and behavioral functions. To identify the compounds that inhibit AR signaling, MDA-kb2 AR-luc cell line (from ATCC, deposited by Wilson et al.) was used to screen the Tox21 10K compound library. MDA-kb2 AR-luc cell line is human breast carcinoma cell line that was stably transfected with a luciferase reporter gene under control of the MMTV promoter containing response elements for both androgen receptor (AR) and glucocorticoid receptor (GR).
Tox21 Assay Protocol Summary: MDA-kb2 cells were dispensed at 3,000 cells/4 uL/well of culture medium into white wall/solid-bottom 1536-well plates using a Multidrop Combi (ThermoFisher Scientific, Waltham, MA) dispenser. After the assay plates were incubated at a 37C and 0% CO2 for 5 hr, 23 nL of compounds dissolved in DMSO, positive controls or DMSO only was transferred to the assay plate by a Pintool station (Kalypsys, San Diego, CA), followed by addition of 1 uL of agonist (R1881) in culture medium using a Bioraptr Flying Reagent Dispenser (FRD) workstation (Beckman Coulter, Indianapolis, IN, USA). The plates were incubated at a 37C and 0% CO2 for 16 h. After 15.5 h incubation, 1uL of CellTiter-Fluor reagent (Promega, Madison, WI) was added using a Bioraptr FRD to each plate for measuring cytotoxicity. The fluorescence intensity was quantified on a ViewLux plate reader (PerkinElmer, Shelton, CT) following 30 min incubation at 37C and 0% CO2. For measuring luciferase reporter gene activity, 4 uL of ONE-Glo reagent (Promega) was added to each plate using a Bioraptr FRD and luminescence was quantified on a ViewLux (PerkinElmer) plate reader after 30 min incubation at room temperature.
% is scaled to controls: 0 for no effect and ±100 for the full control effect; potency is read from the fitted curve at half-maximal effect.

| Compound | activity change, negative = inhibition | Potency |
| --- | --- | --- |
| COc1ccc(C(C)=O)cc1 | 3.28% [at 95 µM] (inactive) | – |
| CC(C(=O)O)c1ccc(C(=O)c2ccccc2)s1 (stereo not given) | 31.8% [at 32.5 µM] (inactive) | – |
| CN1CCN(C2=Nc3ccccc3Sc3ccc(Cl)cc32)CC1 | 0.189% (inactive) | – |
| CC(C)CCCC(C)CCO (stereo not given) | 4.65% (inactive) | – |
| O=C(O)COC(=O)Cc1ccccc1Nc1c(Cl)cccc1Cl | -3.83% [at 32.5 µM] (inactive) | – |
| COc1ccccc1OC(=O)Oc1ccccc1OC | -4.51% (inactive) | – |
| N[C@H]1C(O)O[C@H](CO)[C@H](O)[C@@H]1O (stereo not given in full) | 4.55% (inactive) | – |
| NCCCN(CCO)CCO | -2.13% (inactive) | – |
| O=C(O)[C@@H]1[C@H]2C[C@H]3c4[nH]c5ccccc5c4CCN3C[C@@H]2CC[C@@H]1O | 3.77% [at 32.5 µM] (inactive) | – |
| COCCOCCOCCOCCOC | 0.875% (inactive) | – |
| Cc1cc(NC(=O)C(=O)O)cc(C)c1Oc1ccc(O)c2c1CCC2 | 4.99% (inactive) | – |
| O=C(c1ccc(O)cc1)c1ccc(O)cc1 | -13.3% (inactive) | – |
| C=C(C)C(=O)OCCOc1ccccc1 | 1.24% (inactive) | – |
| CN(C)CC/C=C1\c2ccccc2COc2ccccc21 | -4.23% (inactive) | – |
| CC(=O)SCc1ccco1 | -16.1% (inactive) | – |
| CCN(CC)CCOC(=O)C1(c2ccccc2)CCCC1 | 13.4% (inactive) | – |
| COC(=O)CSc1cc(N=c2sc(=O)n3n2CCCC3)c(F)cc1Cl | -8.37% (inactive) | – |
| CCOc1nc2cccc(C(=O)O)c2n1Cc1ccc(-c2ccccc2-c2nn[nH]n2)cc1 | -0.946% (inactive) | – |

| Compound | activity change, negative = inhibition | Potency |
| --- | --- | --- |
| Cc1cc(C)c(S(=O)(=O)O)cc1N=Nc1cc(S(=O)(=O)O)c2ccccc2c1O | -12.1% (inactive) | – |
| O=C(CCN1CCN2CCCC2C1)N1c2ccccc2Sc2ccc(Cl)cc21 (stereo not given) | -19.2% (inactive) | – |
| CCCOc1ccc2nc(NC(=O)OC)[nH]c2c1 | 9.18% (inactive) | – |
| O=C(NS(=O)(=O)/C=C/c1cccs1)c1ccc(F)cc1Br | 102% (inactive) | – |
| C1CCC2OC2C1 (stereo not given) | 5.74% [at 95 µM] (inactive) | – |
| CCCCCCc1ccc(N)cc1 | 0.87% (inactive) | – |
| NC(N)=NN=C(/C=C/c1ccc([N+](=O)[O-])o1)/C=C/c1ccc([N+](=O)[O-])o1 | – | 5.96 µM (active) |
| O=[N+]([O-])c1cc[n+]([O-])cc1 | -23.3% (inactive) | – |
| CC(C)c1ccc2c(C(C)C)cc(C(C)C)c(S(=O)(=O)O)c2c1 | 4.69% [at 95 µM] (inactive) | – |
| CC[C@]12CCCN3CCc4c(n(c5ccccc45)C(=O)C1)[C@@H]32 | -6.22% [at 32.5 µM] (inactive) | – |
| O=C(C(=O)c1ccc(Br)cc1)c1ccc(Br)cc1 | 5.76% [at 32.5 µM] (inactive) | – |
| CCCCOC(O)CC (stereo not given) | -8.07% (inactive) | – |
| CCCCCCCC/C=C\CCCCCCCC(N)=O | -16.3% (inactive) | – |
| NC(=S)N/N=C/c1cccnc1 | -1.35% (inactive) | – |
| O=C(Cl)c1ccc([N+](=O)[O-])cc1 | 5.49% (inactive) | – |
| O=C(O)Cc1sc(-c2ccccc2)nc1-c1ccc(Cl)cc1 | – | inactive |
| C=C(C)C(=O)OC(C)C | -0.495% (inactive) | – |
